CBX7 inh: CBX7 inhibition, primary AlphaScreen; AID 1224903; normalised signal (fraction of DMSO) (test concentration not listed); AlphaScreen His6-CBX7 / biotin-H3K27me3 peptide binding; active compounds read low; 66,000 compounds, 1.1% hits; in the data active = normalised signal below about 0.5
Target sequence (O95931 whole entry, looked up): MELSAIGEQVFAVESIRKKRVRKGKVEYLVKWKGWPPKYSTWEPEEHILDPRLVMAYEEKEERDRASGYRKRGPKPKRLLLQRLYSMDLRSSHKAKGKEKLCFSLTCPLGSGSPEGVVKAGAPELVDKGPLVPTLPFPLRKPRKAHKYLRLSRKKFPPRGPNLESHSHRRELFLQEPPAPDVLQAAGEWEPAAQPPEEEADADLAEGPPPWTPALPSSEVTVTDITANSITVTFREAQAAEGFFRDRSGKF
An asterisk follows results filed as active. Only a selection was taken, and hits are over-represented in it overall.

SMILES	CBX7 inh
COc1ccc(-c2cn(-c3ccc(F)cc3)c(SCC(=O)Nc3cccc(F)c3)n2)cc1OC	0.39*
Cc1onc(-c2c(Cl)cccc2Cl)c1C(=O)NCC1CCCO1 (configuration not stated)	1
CCc1nnc(NC(=O)Cn2nc(Cc3ccncc3)c3ccccc3c2=O)s1	1.2
COC(=O)c1cccc(CNCCc2c(C)[nH]c3ccc(OC)cc23)c1	0.7
CCCCOc1ccc(-c2nc3ccccc3c(C(=O)O)c2C)cc1	1
Oc1ccc(-c2nc(-c3ccc(F)cc3)c(-c3ccc(F)cc3)[nH]2)cc1	1.2
CC(NC(=O)C(=O)NCCN1CCOCC1)C(c1cccs1)N1CCN(c2ccccc2)CC1 (configuration not stated)	1.2
COc1ccc(CN2CC(C(=O)NC3CCCC3)CC2=O)cc1 (configuration not stated)	1
Cc1cccc(NC(=O)CC2Sc3ccccc3NC2=O)c1 (configuration not stated)	1
Cc1oc(-c2ccc(Cl)cc2)nc1C(=O)NCc1cccs1	1
CC(NC(=O)c1ccccc1NC(=O)CN1C(=O)c2ccccc2S1(=O)=O)c1ccccc1 (configuration not stated)	0.98
CCc1cccc(NC(=O)CSc2nc3nc(C)c(Cc4ccc(C)cc4)c(C)n3n2)c1	0.84
Cc1cccc(-n2c(-c3ccccc3F)nc3c(cnn3-c3ccccc3)c2=O)c1	0.49*
COCCN(CCOC)S(=O)(=O)c1ccc(C(=O)Nc2nnc(C)o2)cc1	0.0057*
COc1ccc(Br)cc1CNC(=O)Cc1cn(C)c2ccccc12	0.91
Cc1cccc(-c2nc(Nc3ccccc3F)c3ccccc3n2)c1	1.2
C1=CC2=C(CO1)OCc1c2[nH]c2ccc3ccccc3c12	0.43*
O=C(Cn1ncc2c1-c1ccccc1OC2)NC1CCCCCC1	1.1
Cc1ccccc1Nc1c(-c2ccc(Cl)cc2)nc2ccc(Cl)cn12	0.93
COc1ccccc1-n1c2c(cc(C(=O)N3CCC(C)CC3)c1=O)C(=O)CC(C)(C)C2	1
O=C(CN1C(=O)CCSc2ccccc21)NCCc1c[nH]c2ccccc12	0.94
COc1ccc(OC)c(C2=NOC(C(=O)N3CCN(c4ccc(F)cc4)CC3)C2)c1 (configuration not stated)	0.95
OC1CCCc2c1[nH]c1ccc(OCc3ccccc3)cc21 (configuration not stated)	0.43*
COc1cc2c(cc1OC)C1C(C(=O)NCC3COc4ccccc4O3)c3ccccc3C(=O)N1CC2 (configuration not stated)	1
CS(=O)(=O)CC[C@@H](C(=O)Nc1cccc(F)c1)N1Cc2ccccc2C1=O	1.1
SMILES	CBX7 inh
COCCNC(=O)c1cc2c(n(-c3ccc(Cl)cc3)c1=O)CCCC2=O	1.1
Cc1ccc2c(c1)-c1c(cnn1CC(=O)NCCN(C)C1CCCCC1)CO2	0.99
O=C(Nc1cccc(F)c1)C1CCC(CNS(=O)(=O)c2cccc3cccnc23)CC1 (configuration not stated)	1
O=C(Nc1ccc(F)cc1)C1CC(=O)N(c2ccc(Cl)cc2)C1 (configuration not stated)	0.99
CCOC(=O)Cn1c(=O)c(-c2ccccc2NCc2ccccc2)nc2ccccc21	0.98
c1ccc(C(c2ccccc2)c2nc(-c3cccnc3)no2)cc1	0.32*
CCC(=C(c1ccc(OC)cc1)c1ccc(OC)cc1)c1cn(CC(O)CN2CCCC2)c2ccccc12 (configuration not stated)	0.26*
Cc1nc(NC(=O)c2ccccc2)sc1-c1csc(Nc2ncccn2)n1	1
COc1cccc(-n2c(-c3ccc(C)cc3)cc3c2CC(C)(C)CC3=O)c1	0.35*
CN(C)S(=O)(=O)c1ccc(C(=O)Nc2c(C(N)=O)oc3ccccc23)cc1	1.1
COc1ccc(Nc2nc(-c3ccc(Br)cc3)cs2)cc1	0.9
COc1ccc(Nc2cc(C(=O)NCc3ccc(Cl)c(Cl)c3)c3ccccc3n2)c(OC)c1	0.86
COc1ccc(OC)c(-c2nc(-c3ccccc3)c(-c3ccccc3)[nH]2)c1	0.41*
Cc1oc(-c2ccc(Cl)cc2)nc1CN1CCCC(C(=O)NCCCN(C)C2CCCCC2)C1 (configuration not stated)	1.1
CCCNC(=O)c1ccc2c(c1)N(Cc1cc(C)ccc1C)C(=O)c1ccccc1S2(=O)=O	1.1
Fc1cccc(-c2nc3cc(C(F)(F)F)cc(Cl)c3nc2-c2cccc(F)c2)c1	0.98
Cc1cccc(NC(=O)CSc2nnc(CNC(=O)c3ccccc3F)o2)c1C	1
COc1ccc(NC(=O)c2ccc(CNc3c(N4CCC(C)CC4)c(=O)c3=O)cc2)cc1	0.91
CC(C(=O)NCCCN1CCc2ccccc2C1)n1ncc2ccccc21 (configuration not stated)	1
COc1ccc(CCNc2oc(COc3cccc(C)c3)nc2C#N)cc1OC	0.46*
Clc1ccc(-c2nnc(-c3ccncc3)o2)cc1	1
Cc1ccc(OCCn2c(C3CC(=O)N(c4cccc(C)c4C)C3)nc3ccccc32)cc1 (configuration not stated)	0.79
Cc1cc(Cl)ccc1OCCCC(=O)N1c2ccc(F)cc2CCC1C (configuration not stated)	1
CC(C)(C)c1nnc(Nc2ccc(Nc3ccccc3)cc2)[nH]c1=O	1
COc1ccc(CCNc2nc(-c3sc(N)nc3C)cs2)cc1OC	0.35*
O=C(NCCc1ccccc1)c1ccc2c(c1)NC(=O)c1ccccc1N2	1.1

Compound activity from PubChem BioAssay.
